# Screening results (PubChem)
# Rows were chosen to be rich in hits. Some 11% of all compounds tested hit in one or more screens of this group.
# PNC inhibitor = inhibitors of perinucleolar compartment assembly | PC3M PTB-GFP, PNC prevalence imaging, 16 h; stronger effect = lower value | activity change (PNC), negative = inhibition, % at 10 µM | actives 3.1% (n = 140,000) | AID 2417;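 active = readout at or below -70, meaning at least 70% loss of cells showing the perinucleolar compartment, a nuclear body marking cancer cells; inconclusive = readout between -30 and a set limit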;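 also: plate controls were DMSO wells for no effect and camptothecin positive control wells for full effect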
#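 Compounds are pinned in duplicate onto adhered PC3M cells stably expressing GFP-tagged PTB and incubated 16 h at 37 C. Cells are then fixed, nuclei stained with Hoechst, and PNC-positive cells counted.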
# HPGD block = inhibitors of human 15-hydroxyprostaglandin dehydrogenase (HPGD); P15428; purified HPGD, NADH fluorescence kinetic, PGE2 substrate; Potency, µM, for inactives: at the top dose activity change, negative = inhibition, hits mostly inhibitors; actives 4.3% (n = 150,000); AID 894; also: potency is read from the fitted curve at half-maximal effect
# Target sequence (P15428 whole entry, looked up): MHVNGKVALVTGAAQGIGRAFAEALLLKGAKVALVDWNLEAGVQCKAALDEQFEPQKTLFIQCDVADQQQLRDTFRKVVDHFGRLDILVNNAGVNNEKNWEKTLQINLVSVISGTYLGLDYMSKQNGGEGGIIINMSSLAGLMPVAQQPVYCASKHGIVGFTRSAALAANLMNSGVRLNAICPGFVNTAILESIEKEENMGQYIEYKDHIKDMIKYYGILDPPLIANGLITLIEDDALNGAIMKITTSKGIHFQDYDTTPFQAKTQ
#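 20 nM HPGD preincubated 15 min at room temperature with compound in 50 mM Tris-HCl pH 8, 0.01% Tween 20. Started with 1 mM NAD+ and 30 uM prostaglandin E2; NADH fluorescence (360/450 nm) read 5 times over 30-s intervals, last minus first.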
# ALDH1A1 inh = inhibitors of human aldehyde dehydrogenase 1A1. Potency, µM (doses to about 75.3 µM), for inactives: at the top dose activity, negative = inhibition, usual class: inhibitors. Purified ALDH1A1, NADH fluorescence, propionaldehyde substrate. actives 7.3% (n = 220,000). AID 1030;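 also: potency is read from the fitted curve at half-maximal effect; plate controls were no enzyme wells and a reference inhibitor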
# IMPase Li cell = IMPase inhibition in cells with lithium potentiation. actives 0.35% (n = 210,000). Potency, µM (doses to about 59.4 µM), without a hit: at the highest dose activity, negative = IMPase inhibition, usual class: inhibitors. CHO-M1 cells, IP1 TR-FRET (IP-One), carbachol + lithium. AID 1457; active = well fitted inhibition curve with a large enough effect; inconclusive = small, poorly fitted or top-dose-only effect; inactive = no such curve, though single readings can be large or run the other way;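 also: IP1 builds up when IMPase is blocked and the TR-FRET signal falls; potency is read from the fitted curve at half-maximal effect; plate controls were basal vehicle for no effect and high inhibitor control for full effect; nearly all actives have a fitted effect of over 50% in size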
#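 Readout is a homogeneous TR-FRET IP1 immunoassay (Ex 320, Em 665 and 620), where raised cytosolic IP1 lowers signal. Cells were CHO-M1 treated 30 min at 37C with test compounds plus a little lithium; AC50 values came from Hill-equation fitting.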
# IMPase inh = cell-permeable inhibitors of inositol monophosphatase (IMPase); AID 901; CHO-M1 cells, IP1 accumulation, HTRF TR-FRET ratio; inhibition (IP1 accumulation), % at 46.1 µM; P97697; 120,000 tested, under 10 active; active = well fitted curve in the direction sought with a large enough effect in the signal ratio, not every such curve was filed as active; inconclusive = small, poorly fitted or top-dose-only effect, or a change in a side signal; inactive = no such curve, though single readings can be large or run the other way; the % refers to the signal ratio;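 also: cells stimulated with carbachol in lithium chloride buffer; plate controls were DMSO basal wells for no effect and reference inhibitor wells for full effect; higher means more IMPase inhibition seen as more IP1 and lower FRET ratio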
# Target sequence (P97697 whole entry, looked up): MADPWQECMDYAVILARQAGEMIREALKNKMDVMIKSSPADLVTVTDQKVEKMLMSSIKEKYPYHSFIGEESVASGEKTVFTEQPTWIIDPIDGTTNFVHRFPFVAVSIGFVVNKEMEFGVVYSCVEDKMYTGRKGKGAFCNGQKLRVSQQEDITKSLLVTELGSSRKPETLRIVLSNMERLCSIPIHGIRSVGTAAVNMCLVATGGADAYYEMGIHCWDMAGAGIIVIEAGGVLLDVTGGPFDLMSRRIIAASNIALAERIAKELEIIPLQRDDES
#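 CHO-M1 cells (CHO stably expressing M1 receptor), compound up to 46 uM final, stimulated with carbachol (50 uM as added) in buffer with 50mM LiCl, pH 7.4, 30 min at 37C. Cytosolic IP1 read by TR-FRET; AC50 from Hill fits.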
# * = called active by the depositor; ? = inconclusive; · = no result shown; [ ] = remark or other dose. Unless noted, calls follow the shape of the dose curve; as a rule, active = well fitted inhibition curve with a large enough effect (not every such curve was filed as active); inconclusive = small, poorly fitted or top-dose-only effect, or another doubt; inactive = no such curve, though single readings can be large or run the other way. Unless noted, % is scaled to controls: 0 for no effect and ±100 for the full control effect.
SMILES,PNC inhibitor,HPGD block,ALDH1A1 inh,IMPase Li cell,IMPase inh
C=CCOCC1CO1 (configuration not stated),·,-9.6%,?,?,·
c1cncc(CNc2cc(-c3ccc4c(c3)OCO4)ncn2)c1,·,?,?,7.6%,·
Nc1ccccc1C(=O)OCC(=O)N1CCc2ccccc21,-24.2,?,?,-5.8%[38.3 µM],-0.3
CCCCn1c(O)c(C=NCCCn2ccnc2)c(=O)[nH]c1=O,4.2,-13.8%,17.8µM*,5.0%[38.3 µM],1.3
CN(C)c1ccc(C=C(C#N)C#N)cc1,?,-5.1%,28.2µM*,1.3%,2.3
Cn1c(=O)c2[nH]cnc2n(C)c1=O.[CH2-][C@H](Cc1cccc2cc(C(=O)O)c(=O)oc12)OC.[Hg].[OH-],·,3.98µM*,3.16µM*,2.8%,·
ClP(Cl)(Cl)(Cl)Cl,·,-21.3%,·,-8.1%,·
CCc1ccc(CCN2CCCCC2)nc1,·,-5.7%,-4.2%[13.5 µM],0.8%,·
COC(=O)Nc1cccc(OC(=O)Nc2cccc(C)c2)c1,·,-26.5%,?,5.7%,·
O=S(=O)(Cl)c1ccccc1,·,-11.2%,?,3.4%,·
O=C1NC(=O)C(=Cc2ccc(SC3CCCCC3)o2)C(=O)N1,·,·,25.1µM*,2.1%,·
O=c1[nH]c(=O)n(CCc2ccccc2)c(O)c1C=NCCCn1ccnc1,-2.3,-12.8%,8.0%,26.8%[38.3 µM],-0.3
O=C(c1ccccc1)c1ccccc1N=Cc1c(O)[nH]c(=O)[nH]c1=O,·,·,0.3%,2.2%,·
Cc1cccc(N2C(=O)NC(=O)/C(=C\c3cc(C)n(-c4sc5c(c4C#N)CCCC5)c3C)C2=O)c1C,16.5,3.98µM*,0.251µM*,6.2%,-2.6
C=C1C([C@@]2(C)C(OC(C)=O)CC(=O)O[C@@](C)(COC(C)=O)C2CC(=O)OC)C(OC=O)C(OC(=O)C(OC(C)=O)C(C)CC)[C@]2(C)C(c3ccoc3)CC(=O)C12O (some centres not stated),·,-11.6%,-2.2%,13.2%,·
C[C@]12Cc3cn4c(nc3C=C1CCC1C2CC[C@@]2(C)[C@H]1CC[C@@]2(O)C#N)nc1ccccc14 (some centres not stated),·,-16.6%,?,-12.1%,·
CC1=CC(=O)OC2CC3OC4C[C@@H](C)C5OC6CC7O[C@]8(C)C/C=C\C9OC%10CC%11OC(CC(C)CO)CC(O)[C@]%11(C)OC%10CC9OC8C[C@]7(C)O[C@]6(C)CCC5OC4C[C@]3(C)OC12 (some centres not stated),·,·,2.82µM*,-1.9%,·
CC1=NN(c2ccccc2)C(=O)C1/C=C1\C(=O)NC(=O)N(c2cc(C)cc(C)c2)C1=O (configuration not stated),-15.2,-27.6%,?,4.4%,?
COc1cc(C=C(C#N)C#N)cc(O)c1O,·,31.6µM*,31.6µM*,46.8%,23.1
CCN=C=NCCCN(C)C,·,-0.1%,-0.8%[13.5 µM],-0.6%,·
N#CC(C#N)=Cc1ccc(O)c(O)c1,·,31.6µM*,11.2µM*,34.9%,?
Cn1c(=O)cc(OCC(=O)N2CCC3(CC2)OCCO3)c2ccccc21,-95.0*,-3.8%,7.4%,22.6%[38.3 µM],-3.3
Cc1[nH]n(-c2ccccc2)c(=O)c1C(c1ccc([N+](=O)[O-])cc1)c1c(C)[nH]n(-c2ccccc2)c1=O,-1.8,28.2µM*,12.6µM*,16.3%,8.1
O=C(CCl)c1ccc(Cl)cc1Cl,·,-9.4%,0.159µM*,22.0%,·
CC1CCCN(C(=O)CN2C3CCC2CC(O)(c2ccc(F)cc2)C3)C1 (configuration not stated),·,·,10.9%,24.1%,·
COc1ccc(C(=O)O[C@H]2CC[C@@]3(C)[C@H]4CC[C@H]5[C@]3(C[C@]3(O)[C@H]6CN7C[C@H](C)CC[C@H]7[C@](C)(O)[C@]6(O)[C@H](O)C[C@]53O)O[C@]24O)cc1OC,·,-2.6%,9.3%[13.5 µM],1.2%,·
S=P(C1CCCCC1)(C1CCCCC1)[C@H](c1cccnc1)N1CCCC1,·,1.5%,-15.9%[13.5 µM],5.3%,·
